Test results as given in PubChem BioAssay.
The source made the active and inactive calls. Unless noted, no rule for the calls is given here.

Experiments:
[1] = liver-stage malaria parasite load reduction – cell-based, known kinase inhibitor set, luminescence, hepatoma host viability (AID 624392); conditions: Plasmodium liver stage in hepatoma cells, luciferase luminescence, concentration not given here; liver cell % of control: measured here: host liver cell viability; parasite % of control: stronger effect = lower value;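 also: infected cells incubated roughly two days before readout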
[2] = altered dexamethasone sensitivity, NF-kB reporter, cell-based, luciferase, IL-1B stimulus (AID 624486); conditions: IL-1B + dexamethasone, luminescence; percent of negative control (+Dex): actives lie on both sides, concentration not given here; z-score: measured here: IL-1B alone, no Dex;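 as to percent of negative control (+Dex): 100% = mean signal of vehicle control wells on the plate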
[3] = C. elegans survival during P. aeruginosa infection – whole organism (AID 651566);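 also: tested at 14 µM; sign flipped so higher z means a lower ratio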; conditions: C. elegans killed by P. aeruginosa, survival ratio
[4] = pro-inflammatory signaling induction in mouse macrophages – cell-based, murine, luminescence (AID 652131); conditions: murine macrophage pro-inflammatory reporter, stronger effect = higher value
[5] = inducers of IRF3 signaling, differentiated THP-1 – cell-based, PMA-stimulated THP-1, luminescence (AID 1053176); conditions: PMA-differentiated THP-1, IRF3 reporter luminescence; stronger effect = higher value
[6] = MELAS cybrid and Rieske KO viability enhancers – cell-based, MELAS cybrids, Rieske KO mouse fibroblasts, CellTiter-Glo, primary screen (AID 1508586;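 active = mean z-score across replicates of 1.96 or higher in either the MELAS or the Rieske mutant cell line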;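 also: z relative to plate mean and SD of compound and empty wells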); conditions: low glucose
[7] = Wnt pathway potentiators raising nuclear beta-catenin – imaging, WNT3A-conditioned medium, mouse C2C12, NPC library, primary screen (AID 1117326; in the data active = nuclear beta-catenin stimulation mostly above about 4.2%, no sharp cut-off; inactive = mostly below about 10%); conditions: stronger effect = higher value
[8] = stimulators of insulin release from INS-1E, primary screen, cell-based, 5 mM glucose, NPC library (AID 1117329;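 active = compound raises insulin release from rat beta cells at 5 mM glucose, no numeric limit stated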); conditions: rat INS-1E insulin secretion, at 10 µM, stronger effect = higher value
[9] = growth inhibition of GSK3B-pretreated HCT116 cells – cell-based, CellTiter-Glo, 0.2 to 20 µM (AID 1117336;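 active = compounds lowering colon cancer cell viability after pretreatment blocking the GSK3B kinase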); conditions: HCT116 viability after GSK3B inhibitor, at 20 µM, stronger effect = higher value
[10] = inhibition of endothelial tube formation, primary screen, imaging, VEGF stimulated, CD31 staining, tube area, NPC library (AID 1117340;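 active = compound that reduces growth-factor-driven endothelial tube area in a mixed cell culture, no cutoff stated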); conditions: VEGF-stimulated ADSC/ECFC co-culture, at 10 µM, stronger effect = higher value
[11] = GLP1 release stimulators, primary, NCI-H716, NPC library (AID 1117341;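 active = compound raises GLP1 secretion from the human gut endocrine cells, with no numeric limit stated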); conditions: NCI-H716 cells, at 10 µM, stronger effect = higher value
[12] = HCT116 colon cancer cell growth inhibition, primary screen, CellTiter-Glo luminescence, NPC library (AID 1117342;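 active = compounds that lower survival of HCT116 colon cancer cells in the luminescence readout, no numeric limit stated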); conditions: at 20 µM (top of the series)
[13] = reduced SW480 viability measured with CellTiter-Glo, NPC library, primary (AID 1117343;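 active = compounds that lower viability of the colon cancer cells in the luminescence readout, with no numeric limit stated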); conditions: CellTiter-Glo luminescence; at 20 µM (top of the series)
[14] = NPC library primary testing for decreased DLD-1 cell viability via CellTiter-Glo (AID 1117346;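 active = compounds that lower survival of DLD-1 colon cancer cells in the luminescence readout, no cutoff given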); conditions: DLD-1 viability, CellTiter-Glo luminescence; at 20 µM (top of the series)
[15] = MELAS cybrid survival, CellTiter-Glo 48 h, stronger effect = higher value
[16] = Rieske KO mouse fibroblast survival, CellTiter-Glo 72 h

| Compound | liver cell % of control [1] | parasite % of control [1] | percent of negative control (+Dex) [2] | z-score [2] | z-score [3] | z-score [4] | fraction signal [5] | z-score [6, 15] | z-score [6, 16] | nuclear beta-catenin stimulation ([7]; at 10 µM) | nuclear beta-catenin stimulation ([7]; stimulation, at 2 µM) | insulin secretion stimulation [8] | viability decrease [9] | tube area decrease [10] | GLP1 secretion stimulation [11] | inhibition of viability [12] | viability decrease (inhibition) [13] | viability decrease (inhibition) [14] |
| --- | --- | --- | --- | --- | --- | --- | --- | --- | --- | --- | --- | --- | --- | --- | --- | --- | --- | --- |
| COc1ccc2ncn(-c3cc(O[C@H](C)c4ccccc4Cl)c(C(N)=O)s3)c2c1 | 108% | 124% (inactive) | 77.5% (inactive) | -2.52 | 0.63 (inactive) | -1.39 (inactive) | -0.0045 (inactive) | -0.983 (inactive) | 0.0827 | – | – | – | – | – | – | – | – | – |
| COc1ccccc1C1=C(Nc2ccccc2)C(=O)NC1=O | 112% | 110% (inactive) | 102% (inactive) | 0.775 | -0.36 (inactive) | -0.103 (inactive) | -0.012 (inactive) | -1.08 (inactive) | -0.271 | – | – | – | – | – | – | – | – | – |
| Oc1ccccc1C=NCc1ccccc1 | – | – | – | – | – | – | – | – | – | -0.8% (inactive) | -0.6% | -2.2% (inactive) | 0.9% (inactive) | -29.7% (inactive) | 3.8% (inactive) | 0.1% (inactive) | 13.6% (inactive) | 0.75% (inactive) |
| N#Cc1c(NC(=O)c2ccc(F)c3ccccc23)sc2c1CCCC2 | 93.8% | 163% (inactive) | 118% (inactive) | 0.625 | 1.47 (inactive) | -1.25 (inactive) | 0.0065 (inactive) | -0.605 (inactive) | 0.108 | – | – | – | – | – | – | – | – | – |
| Fc1ccc(-c2ncn(C3CCNCC3)c2-c2ccnc(Oc3ccc(Cl)cc3)n2)cc1 | 79.3% | 63.5% (inactive) | 103% (inactive) | 0.58 | 0.16 (inactive) | -0.186 (inactive) | -0.006 (inactive) | 0.00888 (inactive) | -0.374 | – | – | – | – | – | – | – | – | – |
| Cc1c(C)c2c(c(C)c1OC(=O)CCC(=O)OCCO)CC[C@@](C)(CCC[C@H](C)CCC[C@H](C)CCCC(C)C)O2 | – | – | – | – | – | – | – | – | – | 0% (inactive) | -0.6% | 0.25% (inactive) | 116% (active) | 17.4% (inactive) | 23% (active) | 122% (active) | 157% (active) | 101% (active) |
| CN1CCN(N)CC1 | – | – | – | – | – | – | – | – | – | 1.1% (inactive) | 0.7% | 1.5% (inactive) | -1.2% (inactive) | -7.3% (inactive) | 0.5% (inactive) | 0.1% (inactive) | -13.8% (inactive) | 10.2% (inactive) |
| COc1cc(Nc2ncc(-c3ccccc3)o2)cc(OC)c1OC | 152% | 18.6% (inactive) | 93.5% (inactive) | 0.42 | 1.53 (inactive) | -0.164 (inactive) | -0.0025 (inactive) | 1.37 (inactive) | -0.275 | – | – | – | – | – | – | – | – | – |
| CS(=O)(=O)CCN(CC#N)Cc1ccc(-c2ccc3ncnc(Nc4ccc(OCc5cccc(F)c5)c(Cl)c4)c3c2)o1 | 98.1% | 143% (inactive) | 82% (inactive) | -0.4 | 0.225 (inactive) | 0.25 (inactive) | 0.001 (inactive) | -0.391 (inactive) | -0.288 | – | – | – | – | – | – | – | – | – |
| O=C(/C=C/c1ccccc1)NCCO | – | – | – | – | – | – | – | – | – | 1.1% (inactive) | 1.4% | -2.3% (inactive) | -9.8% (inactive) | 26.7% (inactive) | -1.5% (inactive) | 12.9% (inactive) | -3.5% (inactive) | -16.4% (inactive) |
| CCCCCCCCCCCC(=O)[O][Sn]([CH2]CCC)([CH2]CCC)[O]C(=O)CCCCCCCCCCC | – | – | – | – | – | – | – | – | – | 75.9% (active) | 7.2% | 0% (inactive) | -72% (inactive) | 94.7% (active) | 49% (active) | 5.07% (inactive) | 133% (active) | 101% (active) |
| O=C(O)CC(O)C(=O)O (centres undefined) | – | – | – | – | – | – | – | – | – | 6% (inactive) | 0% | -0.5% (inactive) | -6% (inactive) | 1.8% (inactive) | 1.3% (inactive) | -8.5% (inactive) | 13.3% (inactive) | -7.65% (inactive) |
| N#Cc1c(NC(=O)c2cccc3ccccc23)sc2c1CCCN2C(=O)C1CC1 | 190% | 15.9% (inactive) | 106% (inactive) | -0.12 | -0.17 (inactive) | -0.734 (inactive) | 0.002 (inactive) | -0.726 (inactive) | -0.0978 | – | – | – | – | – | – | – | – | – |
| Fc1ccc(Oc2nccc(-c3c(-c4ccc(F)cc4)ncn3C3CCNCC3)n2)cc1 | 104% | 122% (inactive) | 107% (inactive) | 1.11 | -1.01 (inactive) | 7.24 (active) | 0 (inactive) | -0.283 (inactive) | -0.391 | – | – | – | – | – | – | – | – | – |
| NS(=O)(=O)c1cc(C(=O)NN2C[C@H]3[C@H]4CCC(C4)[C@H]3C2)ccc1Cl | – | – | – | – | – | – | – | – | – | -1.3% (inactive) | 2.2% | -3.6% (inactive) | -4.2% (inactive) | -14.3% (inactive) | -0.6% (inactive) | 10.3% (inactive) | -2.9% (inactive) | -6.4% (inactive) |
| CCCCCCCCCCCC(=O)OCC(O)CO (centres undefined) | – | – | – | – | – | – | – | – | – | -1.2% (inactive) | 2.9% | -1.1% (inactive) | -3.8% (inactive) | 14.2% (inactive) | -3.3% (inactive) | -2.2% (inactive) | 44.7% (inactive) | 44.9% (inactive) |
